Some compounds were tested as several samples or in several runs, with calls that do not always agree. The source made the active and inactive calls. Rule for the calls: active = hit-call score of the fitted dose curve at least 0.9, where 1 is the maximum; inactive = score below 0.9.

Read-out in the assay: Monocyte Chemoattractant Protein-1 (MCP1), CCL2 (gene 6347)
The assay is described as follows: BSK_4H_MCP1: BioMAP Diversity Plus: 4H Assay for Monocyte Chemoattractant Protein-1 (MCP1) Biomarker Activity (AID 2283018). Particulars: primary human endothelial cells (HUVEC); actives raise or lower the signal. How it is done:
BSK_4H is a cell-based, multiplexed-readout assay that uses umbilical vein endothelium, a human vascular primary cell, with measurements taken at 24 hours after chemical dosing in a 96-well plate.BSK_4H_MCP1 is an assay component measured in the BSK_4H assay. It measures MCP-1 antibody related to regulation of gene expression using ELISA technology.Data from the assay component BSK_4H_MCP1 was analyzed into 1 assay endpoint. This assay endpoint, BSK_4H_MCP1, was analyzed with bidirectional fitting relative to DMSO as the negative control and baseline of activity. Using a type of binding reporter, gain or loss-of-signal activity can be used to understand changes in the signaling as they relate to the gene CCL2. Furthermore, this assay endpoint can be referred to as a primary readout, because this assay has produced multiple assay endpoints where this one serves a signaling function. To generalize the intended target to other relatable targets, this assay endpoint is annotated to the cytokine intended target family, where the subfamily is chemotactic factor.
The levels of cell surface (or secreted, indicated by the prefix "s") biomarker endpoints were measured by ELISA. Overt cytotoxicity to cells in confluent adherent cultures (all systems other than the BT system) was assessed by measuring total protein levels using sulforhodamine B (SRB) staining in parallel cultures at the time of biomarker measurements, indicated as SRB endpoints. For proliferation assays for adherent cell types, individual cell types are cultured at sub-confluence and relative cell numbers quantified by SRB staining at time points optimized for each system (48 h: 3C and CASM3C systems; 72 h: BT and HDF3CGF systems; 96 h: SAg system). SRB was performed by staining cells with 0.1% SRB after fixation with 10% TCA and reading wells at 560 nm.Viability and proliferation of PBMC (T cells) was quantified by Alamar Blue reduction for the SAg and BT systems. For PBMC viability (referred to as PBMC Cytotoxicity within the assay endpoint names), cells were plated (75,000/well in a 96-well plate) and then chemical samples added for 1 h before addition of activators, SEB and TSST-1 (20 ng/mL final concentration each). Cells were incubated for 90 h. Then, Alamar Blue (20 uL/well) (Invitrogen, Cat DAL1100) was added for 6 h, and the plates were read with a fluorescence microplate reader at 546/580 nm (excitation/emission). For PBMC proliferation, cells were plated and activated as above but incubated for only 16 h prior to addition of Alamar Blue. Plates were read after 6 h.
Take `CCCCCCCc1ccc(O)cc1`: the AC50 was 29.1 µM (active). On to `OCC(F)(F)OC(F)(F)C(F)(F)OC(F)(F)C(F)(F)OC(F)(F)F`, for which the result was inactive and the AC50 was 45.4 µM (active).

With `O=[N+]([O-])c1ccc(Cl)c(Cl)c1`, the result was inactive. The same measure, in the same setting: then `O=C(O)C(F)(F)OC(F)(F)C(F)(F)OC(F)(F)C(=O)O`, with “inactive”. As for `ClC1=C(Cl)C2(Cl)C3C(Cl)C(Cl)CC3C1(Cl)C2(Cl)Cl` (stereo not given), the half-maximal activity concentration (AC50) was 12.1 µM (active). Turning to `Cc1ccc([N+](=O)[O-])cc1C`, the result was inactive. On the same count and under the same terms, the value for `CCOP(=S)(NC(C)C)Oc1ccccc1C(=O)OC(C)C` (stereo not given) was “inactive”. On the same count and under the same terms, the value for `ClC(Cl)c1ccccc1` was “inactive”; that for `FC(F)(F)C(F)(C(F)(F)F)C(F)(F)C(F)(F)CC1CO1` (stereo not given) was “inactive”. For `O=[N+]([O-])c1ccccc1`, the result was inactive.

For the molecule `c1ccc2c(c1)Nc1ccccc1S2`, the result was inactive. Turning to `CCNc1nc(Cl)nc(NC(C)(C)C)n1`, the outcome was inactive. Same read-out and setting: then `CC(Cl)(Cl)C(=O)O`, with “inactive”. Turning to `O=c1ssc(Cl)c1Cl`, the AC50 is 3.92 µM (active). On to `CCOc1ccc(C(C)(C)COCc2cccc(Oc3ccccc3)c2)cc1`, for which the result was inactive. Regarding `CCCCN(CCCC)SN(C)C(=O)Oc1cccc2c1OC(C)(C)C2`, the AC50 was 26 µM (active).

Take `CC(C)(C)OOC(C)(C)C`: the outcome was inactive.

For the molecule `O=S(=O)(F)C(F)(F)C(F)(F)C(F)(F)C(F)(F)C(F)(F)C(F)(F)C(F)(F)C(F)(F)F`, the outcome was inactive. On the same count and under the same terms, the value for `CCC1(c2ccccc2)C(=O)N=C(O)NC1=O` (stereo not given) was “inactive”. `CC(C)Nc1ccc(Nc2ccccc2)cc1`: the AC50 is 6.18 µM (active). Take `CCOC(=O)c1ccccc1C(=O)OCC`: the outcome was inactive. `OCC(F)(F)OC(F)(F)C(F)(F)OC(F)(F)C(F)(F)OC(F)(F)CO`: the result was inactive and the AC50 is 16.2 µM (active). Consider `CCCCc1ccccc1`, for which the outcome was inactive.

For the molecule `CCN(CC)c1ccccc1`, the result was inactive.

As for `CSC(C)(C)C=NO`, the result was inactive. The same measure, in the same setting: then `COC(=O)C(F)(F)C(F)(F)OC(F)(C(F)(F)F)C(F)(F)OC(F)=C(F)F` (stereo not given), with “inactive”; and `COP(=O)(O)OC`, with “inactive”. The same measure, in the same setting: the value for `CN(C)C(=O)Cl` was “inactive”. The same measure, in the same setting: the value for `Nc1cc2c3c(c1)C(c1ccccc1)=N[C@@H](NC(=O)c1cccnc1)C(=O)N3CC2` was “inactive”. Take `CCCN(CCC)c1c([N+](=O)[O-])cc(C(C)C)cc1[N+](=O)[O-]`: the AC50 is 20 µM (active).

In the case of `CCOP(=S)(OCC)SCS(=O)(=O)CC`, the result was inactive. Turning to `ClC(Cl)(Cl)c1ccccc1`, the outcome was inactive.

As to `Nc1ccc(Cl)cc1`, the outcome was inactive. As to `O=P(Oc1ccccc1)(Oc1ccccc1)Oc1ccccc1`, the AC50 was 13.6 µM (active). Consider `OCC1CO1` (stereo not given), for which the outcome was inactive. On the same count and under the same terms, then `CC(Cc1ccc(OCC(=O)O)cc1)NCC(O)c1csc(C(F)(F)F)n1` (stereo not given), with “inactive”; and `O=C(O)C(F)(OC(F)(F)C(F)(F)C(F)(F)F)C(F)(F)F` (stereo not given), with “inactive”.

In the case of `O=C(O)C=CC(F)(C(F)(F)F)C(F)(F)F`, the outcome was inactive.

The AC50 is the midpoint of the concentration-response curve, whichever way the signal moves.

Source of the values: PubChem BioAssay (EPA / NIEHS).
